Structures can show the parent of a compound that is named as a salt.

The experiment has as its system Danio rerio larvae (5 dpf). In words: habituation (activity change first vs second 5 min of 1-s interval sound, period 17) minus DMSO control (percentage points); higher = larger habituation measure than DMSO larvae. The conditions noted are these: 10 µM; exposure time: 3 h pre-incubation + 3 h imaging. As to the method:
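Wild-type 5 dpf zebrafish larvae (n=48 per drug, 96-well plates, 28.5 °C) were exposed to Tocris FDA-approved library compounds at 10 µM (0.1% DMSO) for 3 h before and 3 h during imaging. Images were taken every 6 s during visual (moving coloured lines) and acoustic stimuli, and larvae were tracked with the DeepLabCut-based Z-LaP Tracker. Each behavioural measure is the treated-group mean minus the DMSO vehicle control mean (n=844), in percentage points. This mapping covers compounds with 4-character plate codes.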
Consider `Nc1nc(Cl)nc2c1ncn2[C@@H]1O[C@H](CO)[C@@H](O)[C@@H]1F` [Clofarabine], for which the habituation was -1.06.

Turning to `CN1CCN(CCCN2c3ccccc3Sc3ccc(Cl)cc32)CC1` [Prochlorperazine dimaleate], the habituation was -8.1. With `CC(C)[C@H]1CC[C@H](C(=O)N[C@H](Cc2ccccc2)C(=O)O)CC1` [Nateglinide], the habituation was -2.04. In the case of `O=C(c1ccc(OCCN2CCCCC2)cc1)c1c(-c2ccc(O)cc2)sc2cc(O)ccc12` [Raloxifene hydrochloride], the habituation was -3.07. In the case of `Cn1cnc([N+](=O)[O-])c1Sc1ncnc2[nH]cnc12` [Azathioprine], the habituation is -3.52. For the molecule `N#Cc1ccc(C(c2ccc(C#N)cc2)n2cncn2)cc1` [Letrozole], the habituation turned out to be 3.66. Turning to `Cc1ccc(-c2cc(C(F)(F)F)nn2-c2ccc(S(N)(=O)=O)cc2)cc1` [Celecoxib], the habituation is -9.16. Regarding `Clc1ccccc1C(c1ccccc1)(c1ccccc1)n1ccnc1` [Clotrimazole], the habituation is -2.1. Regarding `Nc1nc(NC2CC2)c2ncn([C@H]3C=C[C@@H](CO)C3)c2n1` [Abacavir hemisulfate], the habituation amounted to 3.13. Consider `COc1cccc2c1C(=O)c1c(O)c3c(c(O)c1C2=O)C[C@@](O)(C(=O)CO)C[C@@H]3O[C@H]1C[C@H](N)[C@H](O)[C@H](C)O1` [Doxorubicin hydrochloride], for which the habituation was found to be 0.248. On to `CC(C)C(=O)Nc1ccc([N+](=O)[O-])c(C(F)(F)F)c1` [Flutamide], for which the habituation is -15.4. With `CC/C(=C(\c1ccccc1)c1ccc(OCCN(C)C)cc1)c1ccccc1` [Tamoxifen citrate], the habituation was -7.1. Take `CC(CCc1ccc(O)cc1)NCCc1ccc(O)c(O)c1` (stereo not given) [Dobutamine hydrochloride]: the habituation amounted to 3.31. Regarding `CCCCC1=NC2(CCCC2)C(=O)N1Cc1ccc(-c2ccccc2-c2nnn[nH]2)cc1` [Irbesartan], the habituation is -1.18. Take `Nc1ncn([C@@H]2O[C@H](CO)[C@@H](O)[C@H]2O)c(=O)n1` [5-Azacytidine]: the habituation was 0.429. In the case of `NS(=O)(=O)Cc1noc2ccccc12` [Zonisamide], the habituation came out at 1.66.

`O=C(NCC1CCCCN1)c1cc(OCC(F)(F)F)ccc1OCC(F)(F)F` (stereo not given) [Flecainide acetate]: the habituation came out at 0.225.

For the molecule `O=C(O[C@@H]1C[C@@H]2C[C@H]3C[C@H](C1)N2CC3=O)c1c[nH]c2ccccc12` [Dolasetron mesylate], the habituation stood at 1.05.

Turning to `CCC(=O)O[C@]1(C(=O)SCF)[C@H](C)C[C@H]2[C@@H]3C[C@H](F)C4=CC(=O)C=C[C@]4(C)[C@@]3(F)[C@@H](O)C[C@@]21C` [Fluticasone propionate], the habituation came out at 2.72. Then `Nc1cccc2c1CN(C1CCC(=O)NC1=O)C2=O` (stereo not given) [Lenalidomide], with -0.218. In the case of `COc1ccc([C@@H]2Sc3ccccc3N(CCN(C)C)C(=O)[C@@H]2OC(C)=O)cc1` [Diltiazem hydrochloride], the habituation is -0.219. For `CNC(=O)c1ccccc1Sc1ccc2c(/C=C/c3ccccn3)n[nH]c2c1` [Axitinib], the habituation came to 0.305. Then `CN1CC2c3ccccc3Oc3ccc(Cl)cc3C2C1` (stereo not given) [Asenapine maleate], with -12.6; and `CCCN(CCC)S(=O)(=O)c1ccc(C(=O)O)cc1` [Probenecid], with 3.79; and `O=C(O)c1cc(/N=N/c2ccc(S(=O)(=O)Nc3ccccn3)cc2)ccc1O` [Sulfasalazine], with 1.27. Then `C=C1[C@H](CO)[C@@H](O)C[C@@H]1n1cnc2c(=O)[nH]c(N)nc21` [Entecavir], with 1.2. `CN(C)CCc1c[nH]c2ccc(Cn3cncn3)cc12` [Rizatriptan benzoate]: the habituation is -1.58. For the molecule `Cc1cccc(C)c1OCC(C)N` (stereo not given) [Mexiletine hydrochloride], the habituation worked out at 6.36. `C[C@@H](O[C@H]1OCCN(Cc2n[nH]c(=O)[nH]2)[C@H]1c1ccc(F)cc1)c1cc(C(F)(F)F)cc(C(F)(F)F)c1` [Aprepitant]: the habituation stood at 1.46. Take `COc1ccc(C[C@@H](C)NC[C@H](O)c2ccc(O)c(NC=O)c2)cc1` [Arformoterol tartrate]: the habituation was -3.57. For the molecule `CCOc1ccccc1OCCN[C@H](C)Cc1ccc(OC)c(S(N)(=O)=O)c1` [Tamsulosin hydrochloride], the habituation worked out at 1.59. For the molecule `CCCc1nc(C(C)(C)O)c(C(=O)O)n1Cc1ccc(-c2ccccc2-c2nnn[nH]2)cc1` [Olmesartan], the habituation worked out at 2.6. Consider `CC(=O)NC[C@H]1CN(c2ccc(N3CCOCC3)c(F)c2)C(=O)O1` [Linezolid], for which the habituation was -3.73. Consider `CS(=O)(=O)CCNCc1ccc(-c2ccc3ncnc(Nc4ccc(OCc5cccc(F)c5)c(Cl)c4)c3c2)o1` [Lapatinib], for which the habituation is -1.33. Regarding `Cc1ccc(N(CC2=NCCN2)c2cccc(O)c2)cc1` [Phentolamine Mesylate], the habituation was 8.8. Next, `Cc1nnc(C(C)C)n1C1C[C@H]2CC[C@@H](C1)N2CC[C@H](NC(=O)C1CCC(F)(F)CC1)c1ccccc1` (stereo in doubt) [Maraviroc]: 3.31; `CC(=O)Oc1ccccc1C(=O)O` [Aspirin]: -4.51; `CCOc1nc2cccc(C(=O)O)c2n1Cc1ccc(-c2ccccc2-c2nnn[nH]2)cc1` [Candesartan]: 5.98. Regarding `CC1CNc2c(cccc2S(=O)(=O)N[C@@H](CCCNC(=N)N)C(=O)N2CC[C@@H](C)C[C@@H]2C(=O)O)C1` (stereo not given in full) [Argatroban], the habituation was -0.107. Then `CCCc1nc2c(C)cc(-c3nc4ccccc4n3C)cc2n1Cc1ccc(-c2ccccc2C(=O)O)cc1` [Telmisartan], with -1.73.

Values taken from the supplement of paper PMC9950053.
